# Bioassay records from PubChem.
# Compounds with a hit are over-represented: about 6% of the library has one in this group of screens.
# DRD3 antagonist = qHTS of D3 Dopamine Receptor Antagonist: qHTS; D(3) dopamine receptor (Homo sapiens), P35462; D3R cells, DiscoveRx beta-arrestin luminescence, antagonist mode; stronger effect = lower value; max response, negative = inhibition, %; hit rate 2.5% among 360,000; AID 652054, 2013; in the data active = max response below about -50%; inconclusive = no clear call, values can overlap the other calls; also: % is scaled to controls: 0 for no effect and ±100 for the full control effect
# Target sequence (P35462 whole entry, looked up): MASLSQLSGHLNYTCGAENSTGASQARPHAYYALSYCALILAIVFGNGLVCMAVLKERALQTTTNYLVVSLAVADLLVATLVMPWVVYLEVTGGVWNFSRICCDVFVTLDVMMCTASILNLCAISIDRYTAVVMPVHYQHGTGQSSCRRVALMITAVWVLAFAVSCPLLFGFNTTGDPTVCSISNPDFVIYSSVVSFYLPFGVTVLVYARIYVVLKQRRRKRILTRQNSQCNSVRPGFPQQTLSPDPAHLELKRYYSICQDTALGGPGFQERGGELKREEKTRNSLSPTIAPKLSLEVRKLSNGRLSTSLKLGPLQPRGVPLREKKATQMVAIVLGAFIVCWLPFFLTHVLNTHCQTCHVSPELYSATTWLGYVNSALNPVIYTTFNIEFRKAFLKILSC
#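 Cells plated overnight at 1500 cells/well, then exposed to library compounds with dopamine controls for 90 minutes at 37 degrees C. DiscoveRx reagent added for 30–60 minutes at room temperature; luminescence read, quantitative HTS format.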
# D1 PAM = Potentiators of Human D1 Dopamine Receptor: qHTS; D(1A) dopamine receptor (Homo sapiens), P21728; hit rate 0.036% among 360,000; potentiation, % at 10 µM; HEK293 TREx D1 cells, calcium flux, dopamine EC20 potentiation; in the data active = potentiation above about 30%; also: 0% is about no effect
# D1 ag = Allosteric Agonists of the Human D1 Dopamine Receptor: qHTS; HEK293 T-REx D1 cells, calcium flux, agonist mode; activation, % at 2 µM; D(1A) dopamine receptor (Homo sapiens), P21728; AID 504660, 2011; hit rate 1% among 360,000; in the data active = activation above about 30%; also: 0% is about no effect
#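 Inducible HEK293 T-REx D1 cells, force-coupled to calcium signalling, were plated at 4000 cells/well with tetracycline and held overnight at 30 C. After no-wash calcium dye loading, compound-evoked calcium rise over 180 s flagged agonists.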
# D1 antag = Antagonist of Human D 1 Dopamine Receptor: qHTS. HEK293 TREx D1 cells, calcium flux, dopamine EC80; stronger effect = lower value. hit rate 3.2% among 360,000. D(1A) dopamine receptor (Homo sapiens), P21728. activity change, negative = inhibition, % at 10 µM; in the data active = activity change below about -30%; also: % is scaled to controls: 0 for no effect and ±100 for the full control effect
#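 Calcium flux readout: force-coupled, inducible Hek293 Trex D1 line, cells induced overnight at 30 C with tetracycline, dye-loaded 30–90 min at RT. Antagonism scored against EC80 dopamine challenge given 180 s after compound.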
# DRD3 agonist = qHTS of D3 Dopamine Receptor Agonist: qHTS; D(3) dopamine receptor (Homo sapiens), P35462; D3R DiscoveRx beta-arrestin cells, luminescence, 90 min; max activation, %; hit rate 0.58% among 410,000; in the data active = max activation above about 30%; also: 0% is about no effect
#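 Agonist mode: compounds and dopamine controls were applied to plated cells for 90 min at 37 degrees C after an overnight attachment at 1500 cells/well. Luminescent read-out followed 30 - 60 minutes at room temperature with DiscoveRx detection reagent.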
# An asterisk follows results filed as active; ? = inconclusive; / = no result shown.
SMILES,DRD3 antagonist,D1 PAM,D1 ag,D1 antag,DRD3 agonist
O=C(c1ccccc1Br)N(Cc1ccccc1F)C1CCS(=O)(=O)C1 (configuration not stated),/,-2,2,7,-4
Cc1ccc(N=C2C(=O)Nc3c(C)cccc32)cc1,20,-8,2,-7,-12
COc1ccccc1N1CCN(CC(=O)Nc2nc(C)c(C(=O)N(C)C)s2)CC1,10,-8,-3,-5,-4
CC(C)CN(C(=O)CSc1nnc(-c2ccco2)o1)c1c(N)n(Cc2ccccc2)c(=O)[nH]c1=O,4,-6,0,-38*,8
CSc1ccc(C(=S)N2CCCCCC2)cc1,-9,-5,2,-13,7
COc1ccc(-n2nnnc2C(c2cccc(OC)c2OC)N2CCN(C/C=C/c3ccccc3)CC2)cc1 (configuration not stated),-86*,/,/,/,-9
O=c1oc2ccc3ccccc3c2cc1-c1nnc(Nc2ccccc2)s1,/,3,10,9,1
CC1(C)O[C@H]2[C@@H](O1)[C@@H](C(=O)Nc1ccc(F)c(F)c1)O[C@@H]1OC(C)(C)O[C@@H]12,/,-2,-2,-1,0
Cc1cccc(C)c1NC(=O)C1(C)CCC(=O)N1C1CC1 (configuration not stated),45,/,/,/,3
O=C(CS(=O)(=O)Cc1ccccc1)N1CCN(Cc2ccc3c(c2)OCO3)CC1,-29,-1,5,-37*,-7
CCOc1ccccc1NC(=O)CSc1nc2c([nH]c3ccccc32)c(=O)n1-c1ccccc1,/,-2,1,1,-11
CCN(CC1CCCO1)C(=O)CCc1nnc(CCc2ccccc2)o1 (configuration not stated),31,/,/,/,5
O=C(Nc1ccccc1N1CCCC1)c1cccc(Cl)c1Cl,-8,-2,2,-32*,-9
CCCCc1nc(SCC(=O)N2CCCC2)c2c(=O)n(C)c(=O)n(C)c2n1,1,2,1,1,-9
O=S(=O)(Cc1ccc(Cl)cc1)N1CCCC1,-10,2,2,-74*,-14
Cc1ccc(Nc2nc(C)c(NC(=O)c3ccc(C)cc3)c(Nc3ccc(C)cc3)n2)cc1,/,6,2,-13,-18
CCOc1ccc(NC(=O)Cn2c(CCC(=O)O)ccc2-c2ccc(Cl)cc2)cc1,/,0,0,-1,1
Cc1ccc(Cl)cc1N1CCN(c2ncnc3onc(-c4ccc(F)cc4)c23)CC1,/,-6,1,-36*,-15
Cn1c(=O)oc2cc(S(=O)(=O)NCCC(=O)Nc3ccc(F)cc3F)ccc21,/,-1,2,6,6
COC(=O)c1cc(CNC(=O)c2ccccc2Cl)ccc1OC,9,1,3,-30*,0
CCCCCC(=O)N1CC2(CC(c3cccc(NC(=O)CC(c4ccccc4)c4ccccc4)c3)=NO2)C[C@@H]1C(N)=O (some centres not stated),40,-4,9,-47*,-15
CCCCNC(=O)C1c2ccccc2OCC(=O)N1Cc1ccccn1 (configuration not stated),?,/,/,/,-5
Cc1ccc(CNC(=O)c2ccc(N3CCC4(CC3)CC(c3cccc(Br)c3)=NO4)c([N+](=O)[O-])c2)cc1,-8,10,2,10,-23
CC(=O)Nc1ccnc(-c2cccnc2)n1,8,0,0,-4,1
O=C(NCc1ccccc1)c1cc2sccc2n1Cc1ccc(F)cc1,/,-2,7,15,-20
SMILES,DRD3 antagonist,D1 PAM,D1 ag,D1 antag,DRD3 agonist
CCc1nc2c(OCCC3CCCCC3)cccn2c1N(C)C(=O)c1ccc(OC)cc1,-111*,/,/,/,-26
COc1ccccc1NC(=O)Cn1c2ccccc2c2nc3n(c(=O)c21)CCS3,-10,-4,2,-44*,-16
O=C(COn1nnc2ccc(Cl)cc21)NCc1ccccc1,-20,-9,1,-34*,-5
COCCOCC(O)CN1CCN(c2ccccc2)CC1 (configuration not stated),-78*,-3,1,-11,11
Clc1ccc(SCCCN2CCCCC2)cc1,-80*,-1,6,5,-17
COc1ccccc1CNC(=O)c1ccc(CSc2nc3ccncc3n2Cc2cccc(F)c2)cc1,/,-7,8,-16,-23
Cc1ccccc1-c1ccc2c(c1)O[C@@H](CN(C)C(=O)Nc1ccc(C(F)(F)F)cc1)[C@H](C)CN([C@@H](C)CO)S2(=O)=O,?,/,/,/,-10
CCCCOc1ccccc1C(=O)N(Cc1sccc1C)C1CCS(=O)(=O)C1 (configuration not stated),/,0,-1,-13,-2
CC1CCCN(C(=O)Cn2ncc3c([nH]c4ccccc43)c2=O)C1 (configuration not stated),/,-2,0,13,8
CC(C)(C)OC(=O)N1CCC(CC2CC(c3cccc(Br)c3)=NO2)(C(=O)NCC2CCCCC2)CC1 (configuration not stated),-21,-7,8,-16,-39
Cc1ccccc1Cn1ccc(NC(=O)c2cnn3c(C(F)(F)F)cc(-c4ccco4)nc23)n1,7,-7,1,-57*,-2
CCN(CC)CCOC(=O)c1cccc(Cl)c1,-27,-3,4,-7,-12
O=C(NCc1cccnc1)c1ccc(-c2ccccc2[N+](=O)[O-])o1,-55*,-10,0,-20,-6
Cc1ccc(NC(=O)N(Cc2nc3ccccc3c(=O)[nH]2)Cc2cccs2)cc1,9,-8,2,-46*,5
CCCCC(c1nnnn1C1CCCC1)N1CCN(C2CCCCC2)CC1 (configuration not stated),-60*,-3,0,20,-23
c1ccc(-c2nnc3oc(-c4cccs4)nn23)cc1,10,/,/,/,1
CCSc1ncc(/C=N/Nc2ccc([N+](=O)[O-])cc2)n1C,-2,-4,37*,-5,-5
CCn1ncc([C@@H]2C[C@H]3CN(Cc4cccc(Cl)c4)C(=O)[C@]34CCCN24)c1C,-12,4,1,2,-5
Cc1ccc(S(=O)(=O)c2c(Nc3ccc(C)c(C)c3)sc(C(=O)c3ccc4c(c3)OCO4)c2N)cc1,/,6,68*,-23,-11
CC(C)C(=O)N1CCC1(C)C(=O)NCc1ccc(C(C)(C)C)cc1 (configuration not stated),0,/,/,/,-5
